# Cycloheximide cs: Cycloheximide Counterscreen for Small Molecule Inhibitors of Shiga Toxin | cell reporter, cycloheximide protein synthesis inhibition counterscreen | max response, % | 12% of 300,000 active | AID 2314, 2010; in the data active = max response mostly above about 13%, no sharp cut-off; inactive = mostly below about 14%; note: read at 38.3 µM for the half of the compounds with a filed dose; 0% is about no effect
# Shiga inhibitor: A qHTS for Small Molecule Inhibitors of Shiga Toxin; 9.2% of 290,000 active; Vero cells, Shiga toxin protein synthesis inhibition reporter; inhibition, % at 38.7 µM; in the data active = inhibition mostly above about 28%, no sharp cut-off; inactive = mostly below about 43%; note: 0% is about no effect
# Pf growth 96h: Primary qHTS for delayed death inhibitors of the malarial parasite plastid, 96 hour incubation; Potency, µM (titrated, usually from 28.7 µM), inactives show at the top dose activity change, negative = inhibition, actives largely listed as inhibitors; P. falciparum luciferase reporter growth, 96 h; 6.9% of 320,000 active; AID 504834, 2011; note: potency is the fitted concentration of half-maximal effect; % is set by controls: 0 for no effect and ±100 for the full control effect
#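 Parasite growth measured via integrated firefly luciferase reporter in P. falciparum. Infected erythrocytes at 2% hematocrit, 0.05% parasitemia final were treated 96 hours at 37 C under 5% CO2, and luminescence was read.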
# NS1 function inh: qHTS Assay for Inhibitors of Influenza NS1 Protein Function; Potency, µM (titrated, usually from 46.1 µM), for the others: at the top dose activity, positive = more growth; 0.4% of 270,000 active; AID 2326, 2010; calls by dose curve; note: potency is the fitted concentration of half-maximal effect; actives are rising curves; nearly all actives have a fitted effect of over 50% in size
#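 S. cerevisiae expressing influenza A NS1, grown in glucose, washed, then diluted 1:100 into pH 6.0 -URA galactose medium with 23 nl compound. Growth recovery read as OD600; NS1-free strain serves as control.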
# Pf growth 48h: Primary qHTS for delayed death inhibitors of the malarial parasite plastid, 48 hour incubation | P. falciparum luciferase growth in erythrocytes, 48 h | AID 504832, 2011 | 5.9% of 310,000 active | Potency, µM (doses to about 28.7 µM), inactives show at the highest dose activity change, negative = inhibition, actives largely listed as inhibitors; note: potency is the fitted concentration of half-maximal effect; % is set by controls: 0 for no effect and ±100 for the full control effect
#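 First compound was added to culture medium, then infected red cells at 0.1% parasitemia and 2% hematocrit (final). After incubation at 37 C under 5% CO2, luciferase detection reagent was dispensed and light output recorded.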
# Numbers without * were called inactive; i = inactive; ? = inconclusive; nt = no result given; + = active, no number; ! = a repeat was not active. Only some compounds are listed: those with a hit (about 21% of all), similar ones and a draw of the others. Unless noted, calls come from the whole dose curve; as a rule, active = well fitted inhibition curve with a large enough effect; inconclusive = small, poorly fitted or top-dose-only effect, or another doubt; inactive = no such curve, though single readings can be large or run the other way.
SMILES,Cycloheximide cs,Shiga inhibitor,Pf growth 96h,NS1 function inh,Pf growth 48h
OC(C#CCN1CCCCCC1)(c1ccccc1)c1cccnc1 (configuration not stated),-1,-3,12µM*,0%,?
Cc1ccc(/C=C/C(=O)NCc2cccs2)c(C)c1,37*,53*,?,-8%,70%
Cc1ccc2nc(/C(C#N)=C\c3ccc(Oc4ccc(C(F)(F)F)cc4[N+](=O)[O-])cc3)[nH]c2c1,31*,79*,-3%,16%,-9%
Cn1nc(-c2ccccc2)cc1NC(=O)Nc1ccc(F)cc1,11,45,20%,-3%,?
Cc1onc(-c2ccccc2)c1C(=O)N/N=C/c1ccc(O)c([N+](=O)[O-])c1,-1,-5,?,11%,4%
COc1ccccc1NC(=O)C1CCN(c2ncnc3c2nc2n3CCCCC2)CC1,15,22,10µM*,1%,?
CC(=O)c1ccc(N2CCN(C(=O)C3CCCN(c4ncnc5c4nc4n5CCCCC4)C3)CC2)cc1 (configuration not stated),-2,-2,?,-26%,13µM*
COc1ccc(C2=NN(C(=O)c3ccc(Cl)c([N+](=O)[O-])c3)C(c3ccccc3)C2)cc1 (configuration not stated),-4,-11,-8%,29%,-14%
Cn1ccnc1SCC(=O)Nc1ccc2nc(SCC(=O)NC3CC3)sc2c1,33*,113*,?,4%,46%
COc1ccc(C(=O)Nc2ccc(N3CCOCC3)cc2)cc1S(=O)(=O)N1CCCC1,nt,nt,-14%,nt,?
CN(C(=O)Oc1ccc(F)cc1)c1ccccc1,-2,-3,?,13%,-1%
Cc1cc(-c2nc3ncccc3o2)ccc1N,45*,85*,?,-22%,186%
COc1ccc(C2NC(=S)N(c3ccccc3)C(C)=C2C(=O)Nc2ccccc2)cc1 (configuration not stated),9,19,?,?,nt
Cc1ccccc1NC(=O)Nc1cc(-c2ccccc2)nn1C,36*,82*,68%,1%,42%
O=C(Nc1cccc2ccccc12)/C(=C/c1ccc([N+](=O)[O-])cc1)NC(=O)c1ccccc1,1,-3,9.3µM*,?,?
COc1ccc(/C=C2\NC(=O)C(C=NCc3ccccc3)=C2O)cc1,10,28,-3%,10%,?
Cc1ccc(S(=O)(=O)Nc2cccc(S(=O)(=O)N3CCCC3)c2)cc1C,nt,nt,-5%,nt,4%
Cc1ccc(S(=O)(=O)C2CS(=O)(=O)CC2O)cc1 (configuration not stated),-6,12,?,6%,nt
CC(C)C(=O)Nc1cccc(-c2csc(-c3ccccc3)n2)c1,32*,33*,?,-9%,?
O=C(c1cccnc1)C1CCCN(Cc2nc(-c3cnccn3)no2)C1 (configuration not stated),7,-5,-5%,0%,32%
C=C[C@@H]1c2ccccc2N(S(=O)(=O)c2ccc(C)cc2)[C@H](c2ccc(OC(C)=O)cc2)C1(C#N)C#N,nt,nt,?,nt,3.7µM*
CCc1ccc(S(=O)(=O)NC2CC(C)(C)NC(C)(C)C2)cc1,-2,-9,24%,-1%,2%
CCOC(=O)c1c(CN2CCOCC2)n(-c2ccccc2)c2cc(Br)c(O)c(CN(C)C)c12,-2,-17,2.6µM*,7%,13µM*
COc1cccc(NC(=O)N2CCC(n3nnc4ccccc43)CC2)c1,-4,22,1%,0%,-19%
COc1ccc(-c2nc3ccccc3c(=O)n2-c2cccnc2)cc1,-4,-18,?,7%,2%
SMILES,Cycloheximide cs,Shiga inhibitor,Pf growth 96h,NS1 function inh,Pf growth 48h
Clc1cccc(Cl)c1Cn1ccc(C2CC2)n1,41*,64*,111%,nt,i
COc1ccc(OCC(=O)N2CCN(Cc3ccc4c(c3)OCO4)CC2)cc1,-5,-7,-1%,-1%,-12%
O=C1C2CSCN2C(=O)CN1CCCN1CCN(C(c2ccccc2)c2ccccc2)CC1 (configuration not stated),11,-2,?,-6%,?
C/C(=N/NC(=O)c1cc(-c2ccccc2)nc2c(Cl)cccc12)c1cccnc1,-3,-12,10µM*,9%,?
CCCNC(=S)Nc1ccc(F)cc1F,0,-14,19%,4%,14%
S=C1NC2(CCCCC2)NC12CCCCC2,-2,15,?,7%,?
COc1ccc(C(=O)O)cc1S(=O)(=O)N1CCCc2ccccc21,-3,10,0%,7%,-1%
CCCSc1ccc([C@H]2N[C@@](C)(C(=O)OC)[C@H]3C(=O)N(C)C(=O)[C@@H]23)cc1OC,nt,nt,10%,nt,?
O=C(c1n[nH]c2ccccc12)N1CCN(S(=O)(=O)c2ccccc2)CC1,nt,nt,7.4µM*,nt,5.2µM*
COCCn1c(-c2cccs2)nc2nc3ccccc3nc21,13*,20,-19%,-6%,?
C[C@H]1[C@@H](OC(=O)CCC(=O)O)OC2OC3(C)CC[C@H]4[C@H](C)CC[C@@H]1[C@@]24OO3 (some centres not stated),nt,nt,0.0013µM*,nt,0.0019µM*
CCC(=O)Nc1ccc2c(c1)ncn2-c1ccccc1OC,7,24,?,-2%,-19%
CCOC(=O)Cc1csc(NC(=O)CN2C(=O)c3ccccc3S2(=O)=O)n1,-3,-8,18%,-2%,7%
Cc1oc(C(C)(C)C)cc1C(=O)Nc1ccc2c(c1)OCO2,32*,79*,26%,-36%,34%
COc1ccccc1NCC(=O)NNCC(=O)Nc1ccc(F)c(Cl)c1,-2,-5,-25%,0%,0%
CC12CCC(C(=O)Nc3cc(Cl)ccc3Cl)(C(Br)C1=O)C2(C)C (configuration not stated),-1,14,?,11%,?
C/C(=N\Nc1nncc2ccccc12)c1ccc(OCC(=O)N(C)C)cc1,44*,138*,6%,-11%,-14%
Fc1ccc2c(c1)C1C=CCC1C(c1cc3c(cc1Br)OCO3)N2 (configuration not stated),0,-2,4%,3%,5.2µM*
CC1CC1C(=O)Nc1ccc(S(=O)(=O)N2CCCCC2)cc1 (configuration not stated),nt,nt,1%,nt,?
C=CCOc1ccc(/C=C/C(C)=N\O)cc1,50*,85*,i,-39%,291%
CC(C)CC(=O)c1c[nH]c(C(=O)NCCc2ccccn2)c1,28*,25,11%,4%,13%
CCOCCOC(=O)c1cccc2c1-c1ccccc1C2=O,1,2,-8%,-10%,-4%
O=C(c1ccc(F)c(S(=O)(=O)N2CCOCC2)c1)N1CCN(c2ncccn2)CC1,nt,nt,-23%,nt,60%
CCCCCc1nc2ccccc2c(=O)n1-c1ccc(Cl)cc1[N+](=O)[O-],-4,2,13µM*,2%,4.7µM*
Cc1ccccc1C(=O)N1CCc2c([nH]c3ccccc23)C1C(F)(F)F (configuration not stated),-2,7,?,1%,12µM*
Nc1ccc2oc(CCc3ccccc3)nc2c1,48*,167*,44%,?,73%

# Screens (PubChem)
